# In article PMC7862700, “An all-to-all approach to the identification of sequence-specific readers for epigenetic DNA modifications on cytosine”:
# What was measured:
# Assay in all cases: DAPPL (digital affinity profiling via proximity ligation, sequencing); 10 mM Tris-HCl pH 7.5, 50 mM NaCl, 1 mM DTT, 4% glycerol, room temperature, 30 min; GST-TFs on glutathione beads, 16-mer random dsDNA library, 0.1% formaldehyde crosslink after washing; high values mean tight binding
# Conditions in all cases: protein: recombinant; tags: N-terminal GST; dsDNA, one strand shown
# [1] = target: ELF4 (Homo sapiens, UniProt Q99607 1-663)
# Chain of ELF4 (Q99607 whole entry, the tested form may be a part): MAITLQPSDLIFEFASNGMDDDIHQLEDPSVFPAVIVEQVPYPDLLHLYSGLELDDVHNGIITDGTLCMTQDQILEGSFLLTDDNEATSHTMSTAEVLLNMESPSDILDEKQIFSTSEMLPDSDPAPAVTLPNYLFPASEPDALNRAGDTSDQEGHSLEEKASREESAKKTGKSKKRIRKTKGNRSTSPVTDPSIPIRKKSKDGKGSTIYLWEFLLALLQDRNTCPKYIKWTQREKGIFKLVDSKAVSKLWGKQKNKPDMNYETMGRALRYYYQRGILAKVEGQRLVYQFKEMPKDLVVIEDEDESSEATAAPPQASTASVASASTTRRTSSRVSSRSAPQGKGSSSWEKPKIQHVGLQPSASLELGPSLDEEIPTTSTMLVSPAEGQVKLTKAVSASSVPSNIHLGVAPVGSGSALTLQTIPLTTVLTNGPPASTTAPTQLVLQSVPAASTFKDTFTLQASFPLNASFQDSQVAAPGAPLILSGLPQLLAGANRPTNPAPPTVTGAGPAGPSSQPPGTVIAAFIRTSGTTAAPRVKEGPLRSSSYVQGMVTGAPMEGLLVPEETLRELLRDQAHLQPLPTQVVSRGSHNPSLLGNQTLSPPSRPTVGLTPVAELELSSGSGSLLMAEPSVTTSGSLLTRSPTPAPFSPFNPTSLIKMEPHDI
# Procedure, shortened: (§1)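 Pools were built from human transcription factors expressed in yeast as GST fusions, captured on glutathione beads and DNA-barcoded, along with a tag-only sample. Incubation with 200 nmole of a 16-mer random double-stranded DNA library lasted 30 min at room temperature in Tris/NaCl/DTT/glycerol buffer, and was followed by washing, 0.1% formaldehyde crosslinking, proximity ligation, PCR amplification and Illumina NextSeq500 sequencing. Binding signal is the quotient of each hexamer's read frequency for a factor and its frequency for the tag-only sample.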
# [2] = target: T1, ETV2 (Homo sapiens, UniProt O00321 1-342)
# T1 sequence: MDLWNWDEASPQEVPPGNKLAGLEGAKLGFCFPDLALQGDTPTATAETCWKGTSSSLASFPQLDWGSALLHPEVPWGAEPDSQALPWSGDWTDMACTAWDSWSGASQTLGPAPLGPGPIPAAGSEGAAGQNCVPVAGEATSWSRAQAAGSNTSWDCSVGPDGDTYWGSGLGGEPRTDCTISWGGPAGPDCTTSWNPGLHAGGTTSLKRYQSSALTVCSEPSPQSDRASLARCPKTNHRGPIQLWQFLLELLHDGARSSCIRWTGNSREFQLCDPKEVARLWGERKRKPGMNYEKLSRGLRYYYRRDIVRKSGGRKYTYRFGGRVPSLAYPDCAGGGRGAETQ
# Procedure, shortened: as §1
# [3] = target: T2, ELF3 (Homo sapiens, UniProt P78545 1-371)
# T2 sequence: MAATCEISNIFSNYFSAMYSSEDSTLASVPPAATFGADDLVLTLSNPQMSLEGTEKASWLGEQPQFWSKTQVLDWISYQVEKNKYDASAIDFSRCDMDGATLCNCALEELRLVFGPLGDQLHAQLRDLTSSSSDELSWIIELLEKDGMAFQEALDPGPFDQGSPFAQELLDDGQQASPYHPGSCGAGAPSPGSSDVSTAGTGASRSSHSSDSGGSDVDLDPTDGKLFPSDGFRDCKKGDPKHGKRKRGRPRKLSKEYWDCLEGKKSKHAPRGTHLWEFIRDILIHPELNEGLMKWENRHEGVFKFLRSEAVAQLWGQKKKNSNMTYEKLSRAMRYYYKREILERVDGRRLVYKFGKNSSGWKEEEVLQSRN
# Procedure, shortened: as §1
# [4] = target: ETV1 (Homo sapiens, UniProt P50549 1-477)
# Chain of ETV1 (P50549 whole entry): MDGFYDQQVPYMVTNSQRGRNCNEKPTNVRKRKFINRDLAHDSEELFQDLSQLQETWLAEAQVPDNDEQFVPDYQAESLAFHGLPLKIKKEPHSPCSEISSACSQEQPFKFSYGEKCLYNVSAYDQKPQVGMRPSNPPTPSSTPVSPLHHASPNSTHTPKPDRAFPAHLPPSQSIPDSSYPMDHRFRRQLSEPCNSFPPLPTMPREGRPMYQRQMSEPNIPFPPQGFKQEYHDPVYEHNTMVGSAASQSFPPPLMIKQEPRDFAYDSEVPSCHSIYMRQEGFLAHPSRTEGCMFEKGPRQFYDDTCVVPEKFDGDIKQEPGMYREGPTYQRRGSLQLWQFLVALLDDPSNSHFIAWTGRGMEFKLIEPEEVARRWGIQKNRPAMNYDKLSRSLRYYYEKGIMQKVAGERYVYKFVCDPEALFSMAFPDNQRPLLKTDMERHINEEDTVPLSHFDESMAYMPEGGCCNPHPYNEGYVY
# Procedure, shortened: as §1
# [5] = target: T3, ERF (Homo sapiens, UniProt P50548 1-548)
# T3 sequence: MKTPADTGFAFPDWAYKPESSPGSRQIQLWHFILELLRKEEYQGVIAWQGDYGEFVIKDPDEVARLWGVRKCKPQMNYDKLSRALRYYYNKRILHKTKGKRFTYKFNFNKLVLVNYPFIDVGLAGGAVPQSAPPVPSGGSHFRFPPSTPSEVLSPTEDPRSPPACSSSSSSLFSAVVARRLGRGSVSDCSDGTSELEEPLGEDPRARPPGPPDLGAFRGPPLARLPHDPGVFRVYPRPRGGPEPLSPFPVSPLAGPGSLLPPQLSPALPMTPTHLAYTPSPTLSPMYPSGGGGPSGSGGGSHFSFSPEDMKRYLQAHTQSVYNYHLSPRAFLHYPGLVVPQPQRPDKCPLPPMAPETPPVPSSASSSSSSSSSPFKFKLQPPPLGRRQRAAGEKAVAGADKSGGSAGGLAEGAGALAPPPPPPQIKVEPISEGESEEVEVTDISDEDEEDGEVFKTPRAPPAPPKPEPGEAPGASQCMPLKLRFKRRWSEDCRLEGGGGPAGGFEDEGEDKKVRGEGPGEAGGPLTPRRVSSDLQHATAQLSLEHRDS
# Procedure, shortened: as §1
# [6] = target: T4, ETV3L (Homo sapiens, UniProt Q6ZN32 1-361)
# T4 sequence: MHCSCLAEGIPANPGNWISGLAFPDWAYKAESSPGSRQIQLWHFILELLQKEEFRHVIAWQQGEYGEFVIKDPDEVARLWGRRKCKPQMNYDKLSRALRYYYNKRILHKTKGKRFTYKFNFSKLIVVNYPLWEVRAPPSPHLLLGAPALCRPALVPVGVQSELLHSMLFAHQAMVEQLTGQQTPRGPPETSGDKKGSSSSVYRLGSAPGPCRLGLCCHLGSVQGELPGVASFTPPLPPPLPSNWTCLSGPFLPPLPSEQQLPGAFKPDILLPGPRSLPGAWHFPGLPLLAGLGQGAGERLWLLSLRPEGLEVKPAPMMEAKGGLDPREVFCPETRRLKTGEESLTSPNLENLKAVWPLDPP
# Procedure, shortened: as §1
# [7] = target: T5, ETS2 (Homo sapiens, UniProt P15036 1-469)
# T5 sequence: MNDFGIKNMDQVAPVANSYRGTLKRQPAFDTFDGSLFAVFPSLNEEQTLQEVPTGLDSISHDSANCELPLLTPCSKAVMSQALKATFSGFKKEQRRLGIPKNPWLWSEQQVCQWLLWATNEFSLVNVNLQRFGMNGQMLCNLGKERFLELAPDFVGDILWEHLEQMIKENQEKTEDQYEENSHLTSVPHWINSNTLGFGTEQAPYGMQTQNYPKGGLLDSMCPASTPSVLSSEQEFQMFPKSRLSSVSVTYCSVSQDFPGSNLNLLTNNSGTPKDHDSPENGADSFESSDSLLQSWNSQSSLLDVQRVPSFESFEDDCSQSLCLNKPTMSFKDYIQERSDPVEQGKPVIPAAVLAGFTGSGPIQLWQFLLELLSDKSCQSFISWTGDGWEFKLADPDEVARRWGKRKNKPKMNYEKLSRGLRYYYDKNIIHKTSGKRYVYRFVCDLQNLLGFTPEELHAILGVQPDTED
# Procedure, shortened: as §1
# [8] = target: T6, ETV7 (Homo sapiens, UniProt Q9Y603 1-341)
# T6 sequence: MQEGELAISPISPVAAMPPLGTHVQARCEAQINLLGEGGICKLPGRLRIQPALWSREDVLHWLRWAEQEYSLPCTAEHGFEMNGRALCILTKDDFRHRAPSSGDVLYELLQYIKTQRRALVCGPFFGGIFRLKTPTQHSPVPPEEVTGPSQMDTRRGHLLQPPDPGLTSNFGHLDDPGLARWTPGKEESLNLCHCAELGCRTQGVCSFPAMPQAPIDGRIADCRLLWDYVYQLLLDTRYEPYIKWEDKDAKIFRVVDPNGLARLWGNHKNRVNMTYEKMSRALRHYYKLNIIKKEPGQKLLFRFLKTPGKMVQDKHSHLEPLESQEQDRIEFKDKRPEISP
# Procedure, shortened: as §1
# [9] = target: T7, ETV3 (Homo sapiens, UniProt P41162-2 1-143)
# T7 sequence: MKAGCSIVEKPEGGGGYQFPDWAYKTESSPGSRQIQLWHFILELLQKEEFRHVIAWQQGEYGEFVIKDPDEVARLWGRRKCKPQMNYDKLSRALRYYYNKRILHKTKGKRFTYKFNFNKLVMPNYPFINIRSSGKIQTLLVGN
# Procedure, shortened: as §1
# [10] = target: ETV6 (Homo sapiens, UniProt P41212 1-452)
# Chain of ETV6 (P41212 whole entry): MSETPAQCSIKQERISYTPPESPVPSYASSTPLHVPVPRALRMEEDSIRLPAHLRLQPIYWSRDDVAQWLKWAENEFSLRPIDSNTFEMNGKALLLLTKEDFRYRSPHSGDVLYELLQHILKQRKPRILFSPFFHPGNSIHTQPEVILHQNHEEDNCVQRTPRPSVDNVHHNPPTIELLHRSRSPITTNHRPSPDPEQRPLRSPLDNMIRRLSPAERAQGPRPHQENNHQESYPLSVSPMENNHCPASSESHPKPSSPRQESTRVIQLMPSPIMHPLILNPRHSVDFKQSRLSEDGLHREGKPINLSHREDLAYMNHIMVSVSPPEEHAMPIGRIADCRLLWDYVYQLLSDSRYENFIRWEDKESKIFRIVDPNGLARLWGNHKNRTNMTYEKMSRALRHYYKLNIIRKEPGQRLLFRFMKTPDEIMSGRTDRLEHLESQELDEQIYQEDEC
# Procedure, shortened: as §1
sequence,measurement,setting,value
CTGCGG,binding signal,[1],"1.14 fold enrichment (6-mer frequency, TF over GST control)"
same,binding signal,[2],"1.25 fold enrichment (6-mer frequency, TF over GST control)"
same,binding signal,[3],"1.2 fold enrichment (6-mer frequency, TF over GST control)"
same,binding signal,[4],"1.15 fold enrichment (6-mer frequency, TF over GST control)"
same,binding signal,[5],"1.04 fold enrichment (6-mer frequency, TF over GST control)"
same,binding signal,[6],"1.17 fold enrichment (6-mer frequency, TF over GST control)"
same,binding signal,[7],"1.12 fold enrichment (6-mer frequency, TF over GST control)"
same,binding signal,[8],"1.18 fold enrichment (6-mer frequency, TF over GST control)"
same,binding signal,[9],"1.14 fold enrichment (6-mer frequency, TF over GST control)"
same,binding signal,[10],"1.09 fold enrichment (6-mer frequency, TF over GST control)"
